APE1 inh – qHTS Assay for Inhibitors of the Human Apurinic/apyrimidinic Endonuclease 1 (APE1); Potency, µM (titrated, usually from 65.8 µM), inactives show at the highest dose activity change, negative = inhibition, most hits filed as inhibitors; DNA repair nuclease/redox regulator APEX1 (Homo sapiens), P27695; recombinant APE1, TAMRA/BHQ-2 abasic DNA cleavage fluorescence; hit rate 0.35% among 350,000;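 note: plate controls were vehicle for no effect and reference inhibitor for full effect; nearly all actives have a fitted effect of over 55% in size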
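Readout is kinetic fluorescence (ex 525, em 598 nm) from cleavage of 50 nM TAMRA/BHQ-2 THF abasic duplex by 0.75 nM APE1, compound added 15 min beforehand at RT.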
KDM4E inh – qHTS Assay for Inhibitors of Human Jumonji Domain Containing 2E (JMJD2E); Potency, µM (doses to about 57.1 µM), inactives show top-dose activity change, negative = inhibition, actives largely listed as inhibitors; hit rate 1.6% among 230,000; Lysine-specific demethylase 4E (Homo sapiens), B2RXH2; AID 2147, 2009; JMJD2E catalytic domain, FDH-coupled NADH fluorescence (FDH is formaldehyde dehydrogenase);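 note: 0% = wells with enzyme and -100% = buffer wells without enzyme; nearly all actives have a fitted effect of over 50% in size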
RECQ1 inh – qHTS Assay for Inhibitors of RecQ-Like Dna Helicase 1 (RECQ1); ATP-dependent DNA helicase Q1 (Homo sapiens), P46063; RECQ1 DNA unwinding, red fluorescence kinetic read; Potency, µM (doses to about 57.3 µM), inactives show at the highest dose activity, negative = inhibition, most hits filed as inhibitors; hit rate 0.54% among 240,000; AID 2549, 2010;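 note: plate controls were vehicle for no effect and no enzyme for full effect; nearly all actives have a fitted effect of over 30% in size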
Target sequence (P46063 whole entry, looked up): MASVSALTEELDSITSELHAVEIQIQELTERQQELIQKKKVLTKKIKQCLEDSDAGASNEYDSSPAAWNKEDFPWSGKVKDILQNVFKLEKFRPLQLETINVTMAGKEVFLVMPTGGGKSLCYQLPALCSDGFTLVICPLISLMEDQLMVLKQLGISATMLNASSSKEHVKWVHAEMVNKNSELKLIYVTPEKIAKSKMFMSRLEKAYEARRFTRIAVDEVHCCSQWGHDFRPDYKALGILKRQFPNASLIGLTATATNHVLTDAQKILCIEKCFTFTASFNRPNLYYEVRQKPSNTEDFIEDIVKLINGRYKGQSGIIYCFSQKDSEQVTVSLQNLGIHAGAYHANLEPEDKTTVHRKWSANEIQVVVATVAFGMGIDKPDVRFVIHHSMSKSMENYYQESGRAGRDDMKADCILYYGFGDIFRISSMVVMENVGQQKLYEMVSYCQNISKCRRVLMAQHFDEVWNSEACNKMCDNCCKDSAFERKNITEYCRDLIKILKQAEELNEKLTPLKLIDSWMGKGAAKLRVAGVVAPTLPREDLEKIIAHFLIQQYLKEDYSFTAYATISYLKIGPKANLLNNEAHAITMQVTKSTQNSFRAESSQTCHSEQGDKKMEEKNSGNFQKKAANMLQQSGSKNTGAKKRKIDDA
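50 nM RECQ1T1 preincubated 15 min with compound in Tris pH 8.0 buffer with MgCl2, DTT, Tween-20 and 2.5 ug/ml poly(dI-dC); started with 200 nM TAMRA/BHQ-2 forked duplex and 2 mM ATP. Unwinding read as fluorescence (525/598 nm), two reads 2 h apart.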
TDP1 block – qHTS Assay for Inhibitors of Tyrosyl-DNA Phosphodiesterase (TDP1). AID 485290, 2010. recombinant TDP1, AlphaScreen DNA substrate cleavage. Potency, µM (doses to about 130 µM), inactives show at the highest dose activity change, negative = inhibition, usual class: inhibitors. hit rate 0.28% among 350,000; note: nearly all actives have a fitted effect of over 40% in size
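AlphaScreen read-out: signal falls as enzyme removes the 3' tyrosine-FITC from a 5'-biotinylated DNA oligo (15 nM, 5 min, RT). Enzyme was E. coli-made recombinant Tdp1 at 1 nM, exposed to compound for 15 min beforehand; beads 10 ug/ml, 10 min.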
GCN5L2 inh – qHTS Assay for Inhibitors of GCN5L2; Histone acetyltransferase KAT2A (Homo sapiens), Q92830; AID 504327, 2011; GCN5L2 HAT assay, ThioGlo1 CoA-SH fluorescence; hit rate 0.21% among 390,000; Potency, µM (titrated, usually from 58.9 µM), without a hit: top-dose activity change, negative = inhibition, usual class: inhibitors
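Enzyme at 20nM final was mixed with library compounds for 15 min at room temperature. Peptide H3(1-25) at 75uM, acetyl-CoA at 70uM and ThioGlo1 at 50uM were then added. Plates were read immediately and after 20 min (Ex340nm/Em540nm).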
BLM inh – qHTS Assay for Inhibitors of Bloom's syndrome helicase (BLM). Potency, µM (top dose mostly 56.1 µM), inactives show top-dose activity change, negative = inhibition, hits mostly inhibitors. recombinant BLM DNA unwinding, fluorescence dequenching. hit rate 0.2% among 350,000;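 note: plate controls were vehicle for no effect and no enzyme for full effect; nearly all actives have a fitted effect of over 35% in size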
The depositor's hits bear a star; [ ] = remark or other dose. The entries come from a sample that favours hits as a whole. Unless noted, calls come from the whole dose curve; as a rule, active = well fitted curve in the direction sought with a large enough effect; inconclusive = small, poorly fitted or top-dose-only effect, or another doubt; inactive = no such curve, though single readings can be large; an effect the other way counts as inactive or inconclusive. Unless noted, % is set by controls: 0 for no effect and ±100 for the full control effect; potency is the fitted concentration of half-maximal effect.

Results for Cc1ccc2nc(C)cc(C(=O)OCC(=O)c3ccc(Cl)c([N+](=O)[O-])c3)c2c1 ?
APE1 inh: -0.8%; KDM4E inh: -10.9%; RECQ1 inh: -2.0%; TDP1 block: 5.7%; GCN5L2 inh: -4.5%; BLM inh: -6.7%

Results for N[C@H](CSSC[C@@H](N)C(=O)O)C(=O)O ?
APE1 inh: -2.5%; RECQ1 inh: 4.9%; TDP1 block: 7.5%; GCN5L2 inh: -5.7%; BLM inh: 1.8%

What do the screens show for `O=C(O)CSc1nnc(Cc2ccccc2)n1-c1ccccc1`?
APE1 inh: -0.9%; KDM4E inh: -3.9%; RECQ1 inh: -2.1%; TDP1 block: -4.4%; GCN5L2 inh: -11.3%; BLM inh: -0.9%

Results for O=c1c(O[C@@H]2O[C@H](CO)[C@H](O)[C@H](O)[C@H]2O)c(-c2ccc(O)c(O)c2)oc2cc(O)cc(O)c12 ?
APE1 inh: inconclusive; KDM4E inh: 1.78µM*; RECQ1 inh: -9.7%; TDP1 block: 2.9%; GCN5L2 inh: -6.2%; BLM inh: -0.8%

What do the screens show for `C#Cc1ccc([C@H]2C=C(C(=O)O)O[C@@H](OCc3ccc(CO)cc3)C2)cc1`?
APE1 inh: 31.6µM*; KDM4E inh: -18.8%; RECQ1 inh: -13.2%; GCN5L2 inh: 0.4%; BLM inh: -6.4%

Results for CCOC(=O)c1[nH]c2c(c1Cc1ccccc1)C(=O)CC(c1ccccc1)C2 (stereo unspecified) ?
TDP1 block: -2.1%[12.3 µM]; GCN5L2 inh: -13.3%; BLM inh: -10.3%

How did Clc1nc2ccccc2nc1Cl do in these assays?
APE1 inh: -1.1%; RECQ1 inh: -3.3%; TDP1 block: 16.1%

How did CCOc1cccc(C(=O)c2ccc(O)c(O)c2O)c1 do in these assays?
APE1 inh: inconclusive; KDM4E inh: 10µM*; RECQ1 inh: inconclusive; TDP1 block: 3.8%; GCN5L2 inh: -12.1%; BLM inh: -16.1%

How did O=C(c1ccc(Cl)cc1)C1CCN(C(=O)C2CC2)CC1 do in these assays?
APE1 inh: 17.4%; KDM4E inh: 2.8%; RECQ1 inh: -9.2%; TDP1 block: 2.1%; GCN5L2 inh: 14.1µM*; BLM inh: 0.1%

What do the screens show for `COc1ccc2[nH]c3c(=O)n(Cc4ccc(C(=O)NCC5CCCO5)cc4)c(=S)[nH]c3c2c1` (stereo unspecified)?
APE1 inh: -2.0%; KDM4E inh: inconclusive; RECQ1 inh: 20µM*; TDP1 block: inconclusive; GCN5L2 inh: -21.2%; BLM inh: -19.9%

How did CCN1C(=O)/C(=C2\SC(=S)N(c3c(C)n(C)n(-c4ccccc4)c3=O)C2=O)c2ccccc21 do in these assays?
APE1 inh: -2.7%; KDM4E inh: 3.4%; RECQ1 inh: inactive; TDP1 block: -2.6%; GCN5L2 inh: -3.1%; BLM inh: -1.1%

How did Cc1cc(C)c2c(=O)cc(C(=O)Nc3sc4c(c3C(=O)NCc3ccccc3)CCCC4)oc2c1 do in these assays?
TDP1 block: 6.1%; GCN5L2 inh: -6.2%; BLM inh: 2.2%

Results for CCn1cc(C(=O)OC(C)C(=O)Nc2c(C)n(C)n(-c3ccccc3)c2=O)c(=O)c2ccc(C)nc21 (stereo unspecified) ?
APE1 inh: 8.5%; KDM4E inh: 2.8%; RECQ1 inh: inactive; TDP1 block: 2.2%; GCN5L2 inh: -2.6%; BLM inh: 0.3%

What do the screens show for `CC(=O)OC1C=C[C@@H](OC(C)=O)C1` (stereo partly specified)?
APE1 inh: 0.3%; RECQ1 inh: 16.8%; TDP1 block: 8.2%; GCN5L2 inh: 45.6%; BLM inh: -3.7%

What do the screens show for `COc1ccc(C(=O)/C=C/Nc2ccc(S(=O)(=O)Nc3nc(C)cc(C)n3)cc2)cc1OC`?
APE1 inh: 5.9%; KDM4E inh: inconclusive; RECQ1 inh: -16.7%; TDP1 block: 0.0%; GCN5L2 inh: -11.1%; BLM inh: -5.9%

How did Cc1ccc(S(=O)(=O)N2CCN(c3nc(-c4cscn4)nc4ccccc34)CC2)cc1 do in these assays?
TDP1 block: 1.9%

How did Cn1cccc1CC(=O)N/N=C/C=C/c1ccco1 do in these assays?
APE1 inh: 5.7%; KDM4E inh: 3.8%; RECQ1 inh: -2.6%; TDP1 block: 5.1%; GCN5L2 inh: inconclusive; BLM inh: 25.1µM*

What do the screens show for `N#Cc1nc(-c2ccc(OCc3ccc(Cl)cc3)cc2)oc1N1CCCC1`?
TDP1 block: 4.6%

How did O=C(NC(=S)NNC(=O)c1cc2ccccc2cc1O)c1ccco1 do in these assays?
APE1 inh: -1.3%; KDM4E inh: 17.8µM*; RECQ1 inh: inactive; TDP1 block: 9.9%; GCN5L2 inh: -19.4%; BLM inh: -6.4%

What do the screens show for `COc1ccc(Cc2nnc(N/N=C/c3ccc(O)cc3)[nH]c2=O)cc1OC`?
APE1 inh: -0.9%; KDM4E inh: 14.1µM*; RECQ1 inh: -1.1%; TDP1 block: 10.5%; GCN5L2 inh: -2.7%; BLM inh: 1.5%

Results for N#CCC(N)=C(C#N)C#N ?
APE1 inh: 16.3%; KDM4E inh: 7.94µM*; RECQ1 inh: 12.1%; TDP1 block: -2.7%; GCN5L2 inh: -10.3%; BLM inh: -13.9%

What do the screens show for `Cc1ccccc1Cn1c(CN2CCC(C(=O)NCCN(C)C)CC2)cc2ccccc21`?
TDP1 block: 9.3%; GCN5L2 inh: 0.4%; BLM inh: 12.8%

What do the screens show for `Oc1c(Cl)cc(Cl)cc1C=Nc1ccc(N2CCOCC2)cc1`?
APE1 inh: -14.1%; GCN5L2 inh: -12.8%; BLM inh: -4.7%

High-throughput results: PubChem, National Center for Advancing Translational Sciences (NCATS)
